This is an account of results in PubChem BioAssay (NCI).

About 83,000 compounds went through this panel and 20% of them were active in at least one assay; those are over-represented in the sample as a whole.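 Single-concentration screen, 48 h exposure, 96-well plates. Endpoint: percent growth. Below 10 = active.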 Unmarked numbers belong to inactive results. Active and inactive are the calls of the source.

Some test systems named below: NCI-H23 lung; NCI-H226 lung; NCI-H322M lung; HOP-62 NSCLC; NCI-H460 lung; HOP-92 NSCLC; NCI-H522 lung; A549/ATCC NSCLC; 786-0 renal; COLO 205 colon; DU-145 prostate; K-562 leukemia; MALME-3M melanoma; MDA-MB-231 breast; RXF 393 renal; SF-268 CNS; SF-295 CNS; SF-539 CNS; UACC-257 melanoma; M14 melanoma.
Experiment in all cases: NCI-60 one-dose screen, 48 h (100 = growth as untreated, 0 = no growth, -100 = all killed)
Common to all, as to conditions: 10 µM unless noted

With `C#CCN(CCCOc1ccc(Cl)cc1Cl)CCCSC(=O)CCCCCN1/C(=C\C=C2/CCCC(/C=C/C3=[N+](CCCCCC(=O)[O-])c4ccccc4C3(C)C)=C2Cl)C(C)(C)c2ccccc21`, the growth with NCI-H23 lung is 45.3%; in the test on NCI-H226 lung it was -10.9% (active); in the test with NCI-H322M lung, 83.7%; in the test with HOP-62 NSCLC it was 30.7%; in the test with NCI-H460 lung, 11.8%; in the test on HOP-92 NSCLC, 13.7%. Further, the growth in the test with NCI-H522 lung is -10.3% (active); in the test with A549/ATCC NSCLC, 66%; in the test with 786-0 renal it was 25.4%; in the test on COLO 205 colon it was 32.8%; in the test with DU-145 prostate, 47%; in the test with K-562 leukemia, 0.955% (active). The growth is -56.2% (active) with MALME-3M melanoma; -6.25% (active) with MDA-MB-231 breast; -45.2% (active) in the test on RXF 393 renal; 7.44% (active) in the test on SF-268 CNS; 53.3% in the test on SF-295 CNS; -50.2% (active) with SF-539 CNS. Also, the growth in the test on UACC-257 melanoma was 30.8%; in the test with M14 melanoma, 49.7%.
With `O=C1CCC23OC(c4ccccc4N12)C(O)C(O)C3O` (stereo not given), the growth is 102% with NCI-H23 lung; 107% in the test with NCI-H226 lung; 98.6% in the test with NCI-H322M lung; 104% with HOP-62 NSCLC; 112% with NCI-H460 lung; 113% in the test on HOP-92 NSCLC. The growth was 81% with NCI-H522 lung; 94.5% with A549/ATCC NSCLC; 98.8% with 786-0 renal; 124% in the test with COLO 205 colon; 107% with DU-145 prostate; 90.4% with K-562 leukemia. For the same molecule, the growth in the test on MALME-3M melanoma was 91.6%; in the test with MDA-MB-231 breast, 103%; in the test with RXF 393 renal, 113%; in the test on SF-268 CNS, 96.6%; with SF-295 CNS, 110%; with SF-539 CNS, 101%. For the same molecule, the results for the growth with UACC-257 melanoma and in the test with M14 melanoma were 102% and 100%, respectively.
In the case of `COc1ccc2nc3c(n2c1)C(=O)C(=O)c1ccccc1-3`, the growth with NCI-H23 lung was -42.1% (active); in the test with NCI-H226 lung it was 14.9%; with NCI-H322M lung it was -60.9% (active); in the test on HOP-62 NSCLC, -72.9% (active); in the test with NCI-H460 lung, 14.9%; in the test on HOP-92 NSCLC it was 37.4%. Also, the growth with NCI-H522 lung is -69.9% (active); in the test on A549/ATCC NSCLC, -24.3% (active); with 786-0 renal, 8.6% (active); in the test with COLO 205 colon, 42.7%; with DU-145 prostate, -92.5% (active); in the test on K-562 leukemia it was -18.2% (active). Moreover, the growth in the test with MALME-3M melanoma is -90.1% (active); in the test on MDA-MB-231 breast, 16.7%; in the test on RXF 393 renal, -16.9% (active); with SF-268 CNS, 2.6% (active); in the test with SF-295 CNS, -95.3% (active); with SF-539 CNS, -95.3% (active). In addition, the results for the growth in the test on UACC-257 melanoma and in the test with M14 melanoma were -83.2% (active) and -82.9% (active), respectively.
For `COc1ccc2nc(-c3ccc(Cl)cc3)cc(-c3nnc(SCC(=O)Nc4ccc(/C(C)=N\O)cc4)o3)c2c1`, the growth in the test with NCI-H23 lung was 2.74% (active); in the test with NCI-H226 lung it was 22.8%; in the test on NCI-H322M lung it was 57.4%; in the test with HOP-62 NSCLC it was 60%; with NCI-H460 lung, -31.2% (active); in the test on HOP-92 NSCLC, 19.1%. For the same molecule, the growth in the test on NCI-H522 lung is 9.31% (active); in the test on A549/ATCC NSCLC, -9.66% (active); with 786-0 renal it was 25.9%; in the test with COLO 205 colon, 56.1%; in the test on DU-145 prostate it was 25.9%; with K-562 leukemia, 15.9%. Also, the growth in the test with MALME-3M melanoma is 15.1%; in the test with MDA-MB-231 breast, 39.7%; in the test on RXF 393 renal, 39.7%; with SF-268 CNS, 33.1%; in the test on SF-295 CNS it was 43%; in the test on SF-539 CNS it was 68.4%. The growth was 44.4% in the test with UACC-257 melanoma and 30.3% in the test with M14 melanoma.
Regarding `Cc1ccc(C(=O)O)o1`, the growth in the test with NCI-H23 lung is 100%; in the test on NCI-H226 lung it was 104%; with NCI-H322M lung it was 105%; in the test on HOP-62 NSCLC it was 109%; in the test with NCI-H460 lung, 108%; in the test with HOP-92 NSCLC, 89.9%. For the same molecule, the growth in the test on NCI-H522 lung was 87%; in the test on A549/ATCC NSCLC it was 93.1%; in the test on 786-0 renal it was 97.1%; with COLO 205 colon, 107%; in the test with DU-145 prostate, 107%; in the test with K-562 leukemia it was 103%. Further, the growth is 104% with MALME-3M melanoma; 111% with MDA-MB-231 breast; 118% with RXF 393 renal; 98.1% in the test with SF-268 CNS; 99.8% with SF-295 CNS; 99.5% with SF-539 CNS. Also, the growth is 103% in the test with UACC-257 melanoma and 101% in the test on M14 melanoma.
Consider `O=c1[nH]nc(-c2ccc(Br)cc2)c2sc(NC(=S)Nc3ccc(Cl)cc3)nc12`, for which the growth in the test with NCI-H23 lung was 84.1%; in the test with NCI-H226 lung it was 94.4%; in the test with NCI-H322M lung it was 95.3%; in the test with HOP-62 NSCLC, 104%; in the test on NCI-H460 lung, 102%; in the test on HOP-92 NSCLC, 92.7%. Further, the growth in the test on NCI-H522 lung was 94.1%; with A549/ATCC NSCLC it was 102%; in the test with 786-0 renal it was 102%; in the test on COLO 205 colon it was 124%; in the test with DU-145 prostate, 110%; in the test with K-562 leukemia it was 98.6%. The growth in the test on MALME-3M melanoma was 94.2%; in the test on MDA-MB-231 breast, 92.4%; with RXF 393 renal, 111%; in the test on SF-268 CNS it was 100%; with SF-295 CNS, 96.8%; with SF-539 CNS, 103%. Also, the figures for the growth with UACC-257 melanoma and with M14 melanoma were 113% and 95.3%, respectively.
For the molecule `C=C1C(=O)O[C@H]2[C@H]1CC/C(COC(=O)CCC(=O)OC/C1=C/CC[C@@]3(C)O[C@H]3[C@H]3OC(=O)C(=C)[C@@H]3CC1)=C\CC[C@@]1(C)O[C@@H]21`, the growth in the test on NCI-H23 lung is 58.5%; in the test with NCI-H226 lung it was 84.3%; in the test on NCI-H322M lung, 96.1%; in the test on HOP-62 NSCLC, 85.7%; in the test with NCI-H460 lung, 93.9%; with HOP-92 NSCLC, -1.85% (active). Further, the growth is -69.2% (active) with NCI-H522 lung; 88.7% in the test with A549/ATCC NSCLC; 40.7% with 786-0 renal; -55% (active) in the test with COLO 205 colon; 18.7% with DU-145 prostate; 3.55% (active) in the test with K-562 leukemia. The growth in the test on MALME-3M melanoma is -5.56% (active); with MDA-MB-231 breast, -0.376% (active); in the test with RXF 393 renal, -71.4% (active); with SF-268 CNS, 78.8%; with SF-295 CNS it was 98.4%; in the test with SF-539 CNS, 16.6%. The growth in the test on UACC-257 melanoma was 21.4%; in the test on M14 melanoma it was 1.21% (active).
